The values that follow come from PMC5489143, “One ligand, two regulators and three binding sites: How KDPG controls primary carbon metabolism in Pseudomonas”.

Conditions in all cases: protein: recombinant; tags: C-terminal His (pET42b), not removed; chain copies: 2; label: captured on SA chip through 20-nt ReDCaT single-stranded 3' overhang of strand 2; dsDNA, one strand shown
Experiment [1] addresses T1, RccR-His (Pseudomonas fluorescens SBW25, UniProt A0ACD4XSS6 1-288). In words: SPR (ReDCaT); SPR ReDCaT, 10 mM HEPES pH 7.4, 300 mM NaCl, 3 mM EDTA, 0.05% Tween-20, 25 C; high values mean tight binding.
Experiment [2] deals with T1, RccR-His. In words: SPR (ReDCaT); KDPG 0 uM; SPR ReDCaT, 10 mM HEPES pH 7.4, 300 mM NaCl, 3 mM EDTA, 0.05% Tween-20, 25 C; high values mean tight binding.
The target in experiment [3] is T1, RccR-His. Kind of experiment: SPR (ReDCaT); KDPG 1 uM; SPR ReDCaT, 10 mM HEPES pH 7.4, 300 mM NaCl, 3 mM EDTA, 0.05% Tween-20, 25 C; high values mean tight binding.
Experiment [4] addresses T1, RccR-His. In words: SPR (ReDCaT); KDPG 10 uM; SPR ReDCaT, 10 mM HEPES pH 7.4, 300 mM NaCl, 3 mM EDTA, 0.05% Tween-20, 25 C; high values mean tight binding.
The target of experiment [5] is T1, RccR-His. In words: SPR (ReDCaT); KDPG 100 uM; SPR ReDCaT, 10 mM HEPES pH 7.4, 300 mM NaCl, 3 mM EDTA, 0.05% Tween-20, 25 C; high values mean tight binding.

As to AATGTAGCCCCTTTTTTCAGCCCCTACATG, the binding signal with RccR-His [1] amounted to 6.22 %Rmax.
In the case of GATGTAGTGCTTGAAAAAAAGCACTACAAA, the binding signal came out at 82.8 %Rmax with RccR-His [1]; 67.2 %Rmax with RccR-His [2]; 104 %Rmax with RccR-His [3]; 119 %Rmax with RccR-His [4]; 121 %Rmax in the experiment with RccR-His [5].
As to ATGTAGGGTCCGCCGAAGACCACTACCT, in the experiment with RccR-His [1], the binding signal was determined as 3.18 %Rmax.
On the same count and under the same terms, then TATGTAGTGAGCAAAAATAATCACTACATA, with 59.1 %Rmax.
Turning to CTTGTGTAGTTTTACTACTCGTATATACAT, the binding signal with RccR-His [1] stood at 126 %Rmax; with RccR-His [2], 121 %Rmax; in the experiment with RccR-His [3], 116 %Rmax; with RccR-His [4], 86.8 %Rmax; in the experiment with RccR-His [5] it was 29.9 %Rmax.
On to CTTGTAGTTAATTTTTCGTCACCCGTCATA, for which the binding signal with RccR-His [1] amounted to 8.34 %Rmax.
On the same count and under the same terms, next, CGGTAGTAGTGCGCAACTTTCTACTACAAA: 35.9 %Rmax.
As for CATGTAGTATGCCCAACCGTGCACTACATA, the binding signal with RccR-His [1] amounted to 55.1 %Rmax.
In the case of CTTGTAGTATAACTACAAGCTTGCTACATC, the binding signal with RccR-His [1] is 158 %Rmax; in the experiment with RccR-His [2], 161 %Rmax; with RccR-His [3], 152 %Rmax; in the experiment with RccR-His [4], 125 %Rmax; with RccR-His [5], 105 %Rmax.
